Assay outcomes deposited in PubChem BioAssay by National Center for Advancing Translational Sciences (NCATS).
BAZ2B inh – blocks human BAZ2B. 360,000 tested, 4.4% active. AID 504333. Q9UIF8. Potency, µM (top dose mostly 114 µM), for inactives: at the highest dose activity change, negative = inhibition, usual class: inhibitors. AlphaScreen BAZ2B-H3K14Ac peptide displacement; further: on the % scale 0 is the no-effect control and ±100 the full control effect; nearly all actives have a fitted effect of over 60% in size
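Protein-peptide AlphaScreen: BAZ2B 50 nM, b-H3K14Ac 50 nM, 1x PBS pH 7.4 + 0.01% Tween-20. Preincubation 30 min RT; cpd 30 min RT (top 110 uM); beads 20 min RT, light-protected.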
HP1b chromo inh – inhibitors of HP1-beta chromodomain binding to methylated histone tails; AlphaScreen HP1-beta / biotin-H3K9me3 peptide binding; Potency, µM (titrated, usually from 114 µM), for the others: at the top dose activity change, negative = inhibition, hits mostly inhibitors; 390,000 tested, 0.56% active; AID 540317; further: nearly all actives have a fitted effect of over 70% in size
Target sequence (P83916 whole entry, looked up): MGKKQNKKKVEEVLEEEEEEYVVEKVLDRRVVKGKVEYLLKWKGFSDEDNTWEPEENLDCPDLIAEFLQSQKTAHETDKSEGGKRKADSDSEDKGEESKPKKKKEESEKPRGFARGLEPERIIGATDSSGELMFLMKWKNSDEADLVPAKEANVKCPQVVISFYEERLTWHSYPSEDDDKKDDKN
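HP1-beta protein (50 nM final) preincubated 30 min at room temperature with biotinylated H3(1-18)K9me3 peptide (50 nM) in PBS pH 7.4, 0.01% Tween-20, then compound added for 30 min. AlphaScreen streptavidin donor/nickel chelate acceptor beads (10 ug/mL final), 30 min dark, luminescence read.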
JMJD2A Tudor – inhibitors of human JMJD2A Tudor domain | O75164 | AlphaScreen JMJD2A-Tudor / H3K4me3 peptide binding | Potency, µM (titrated, usually from 114 µM), for the others: at the highest dose activity change, negative = inhibition, hits mostly inhibitors | 390,000 tested, 4.4% active | AID 504339; further: on the % scale 0 is the no-effect control and ±100 the full control effect; nearly all actives have a fitted effect of over 50% in size
PLK1 PBD inh – PLK1 (human) polo-box domain binding inhibition; P53350; Potency, µM, without a hit: max response, negative = inhibition, actives largely listed as inhibitors; Plk1 PBD binding of FITC phosphopeptide, fluorescence polarization; 360,000 tested, 2.8% active; further: series mostly up to about 57 µM; on the % scale 0 is the no-effect control and ±100 the full control effect; nearly all actives have a fitted effect of over 65% in size
G9a block – inhibitors of human histone lysine methyltransferase G9a; Q96KQ7; 350,000 tested, 8.8% active; Potency, µM (titrated, usually from 102 µM), for inactives: at the top dose activity, negative = inhibition, actives largely listed as inhibitors; G9a H3K9 monomethylation, AlphaScreen, 2 h; further: on the % scale 0 is the no-effect control and ±100 the full control effect; nearly all actives have a fitted effect of over 75% in size
Target sequence (Q96KQ7 913-1193 limits assumed): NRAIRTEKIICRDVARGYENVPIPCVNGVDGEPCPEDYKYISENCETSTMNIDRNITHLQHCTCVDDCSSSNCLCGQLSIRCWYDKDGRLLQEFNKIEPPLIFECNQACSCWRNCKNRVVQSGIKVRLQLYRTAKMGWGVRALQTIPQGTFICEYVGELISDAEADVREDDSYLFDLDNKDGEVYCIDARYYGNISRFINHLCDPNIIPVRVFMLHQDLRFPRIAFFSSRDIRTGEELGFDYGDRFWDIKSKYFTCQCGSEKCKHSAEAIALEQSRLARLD
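Step 1: enzyme (final 20 nM) with compound, 15 min RT. Step 2: substrate peptide 500 nM and SAM 20 uM, 2 h RT. Step 3: anti-H3K9me1 antibody and AlphaScreen beads, 10 min, then plate read.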
VDR inh – inhibitors of human vitamin D receptor; P11473; VDR-SRC2-3 peptide fluorescence polarization, 2 h; Potency, µM, for inactives: max response, negative = inhibition, usual class: inhibitors; 400,000 tested, 0.93% active; AID 504847; further: on the % scale 0 is the no-effect control and ±100 the full control effect
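The screen uses fluorescence polarization to detect compounds that interfere with recruitment of the SRC2-3 coactivator peptide to VDR; plates are read after 2 h at room temperature.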
* hit, by the source's call; ? = inconclusive; / = no result given; [ ] = dose if it differs, or a comment. Hits are enriched below; roughly 11% of the tested compounds scored in any of these assays. The call rests on the fitted dose curve; in most records, active means well fitted curve in the direction sought with a large enough effect; inconclusive means small, poorly fitted or top-dose-only effect, or another doubt; inactive means no such curve, though single readings can be large; an effect the other way counts as inactive or inconclusive. Potency means the concentration at half of the fitted maximal effect.

SMILES	BAZ2B inh	HP1b chromo inh	JMJD2A Tudor	PLK1 PBD inh	G9a block	VDR inh
CC1CCCCC12NC(=O)N(CC(=O)Nc1sc3c(c1C(N)=O)CCC3)C2=O (stereo not drawn)	?	15%	-26%	-15%	?	-2%
CCc1ccc2c(c1)c1nc(C)sc1n2CC(=O)OC	-25%	11%	-14%	-12%	?	-2%
O=c1c2ccccc2nc2c3ccccc3c(NCc3ccccn3)nn12	50µM*	43%	?	-27%	32µM*	-5%
COCc1nn2c(=O)cc(N3CCNCC3)nc2s1	/	/	-3%	/	/	/
COC(=O)Cc1[nH]c(=S)[nH]c1C(=O)OC	-5%	7%	3.2µM*	-15%	/	-1%
Cc1ccccc1NNC(N)=S	-17%	10%	-15%	-16%	11µM*	-15%
Cc1ccc(-c2nn(CCC(=O)O)cc2CCC(=O)O)cc1	1%	12%	-2%	-2%	-5%	-8%
Cc1ccc(NC(=O)Nc2ccc3c(c2)nc(C)n3C)cc1C	2%	/	/	/	-3%	/
C=CCOC(=O)c1ccccc1C(=O)OCC1CO1 (stereo not drawn)	/	-8%	-7%	-8%	/	-2%
Cc1c(C(=O)NCc2cccnc2)sc2nc(-c3ccc(F)cc3)cn12	-38%	54%	-11%	-5%	45µM*	14%
CCOC(=O)Cn1c(=O)oc2cc(S(=O)(=O)N3CCN(c4ccc(Cl)cc4)CC3)ccc21	-7%	18%	-25%	/	-9%[59 µM]	7%
NS(=O)(=O)c1ccc(N/N=C2/CCCc3ccccc32)c([N+](=O)[O-])c1	-2%	7%	-14%	1%	-34%	-11%
O=C(Cn1c(=O)n(-c2ccccc2)c(=O)c2sc3ccccc3c21)N1CCCC1	-18%	39%	-11%	/	-13%[59 µM]	9%
COC(=O)c1ccc(/C=N/NC(=O)C2CC(=O)N(c3ccc(F)cc3)C2)cc1 (stereo not drawn)	0%	34%	-11%	-6%	21%	12%
Cc1ccc2nc(-c3cccc(S(=O)(=O)N4CCCC4)c3)cn2c1	-18%[57.1 µM]	13%	-4%	-3%	10%	1%
Cc1[nH]c2ccccc2c1/C=N/NC(=O)c1ccccc1	-5%	36%	-13%	2%	15%	-12%
COc1ccc(C)cc1-n1nnnc1SCC1CCCO1 (stereo not drawn)	-1%	-5%	?	24µM*	36%[59 µM]	-23%
c1cc(SSc2ccncc2)ccn1	?	?	14µM*	1.9µM*	0.56µM*	32µM*
COC(=O)C1=C(O)/C(=C\c2cc(C)n(-c3ccccc3C)c2C)N=C1C	79µM*	3%	-29%	-8%	20µM*	21%
COc1ccc(NC(=O)CSc2nncc3ccccc23)cc1	3%	54%	-14%	4%	7%	-12%
COC(=O)Cc1cc(=O)n2[nH]c(C)nc2n1	9%	-12%	?	2%	-10%[12.7 µM]	-23%
O=C([C@@H]1Cc2ccccc2CN1)N1CCN(Cc2ccccc2)CC1	79µM*	42%	-4%	2%	32µM*	3%
CN(CC(=O)Nc1cccc(F)c1)C(=O)c1ccc(-c2cccc(C(F)(F)F)c2)o1	-8%	11%	-29%	-11%	18µM*	-8%
COc1ccc2c(c1)c(=O)oc1cc3oc(C)c(C)c3cc12	56µM*	/	/	/	?	/
CCCCC/C=C\C[C@@H](O)/C=C/C=C\C/C=C\CCCC(=O)O	/	/	/	/	?	-14%
SMILES	BAZ2B inh	HP1b chromo inh	JMJD2A Tudor	PLK1 PBD inh	G9a block	VDR inh
O=C(Nc1ccc(-c2cn3c(n2)SCC3)cc1)c1ccco1	-30%	-2%	-15%	?	28µM*	-7%
COC(=O)[C@@H]1CC[C@H](C)[C@@H](c2ccc(C)cc2)N1C(=O)c1ccc(/C=N/O[C@@H](C)c2cn([C@H](CO)Cc3ccccc3)nn2)cc1	-28%	/	/	/	?	/
COc1ccc(-c2nnc(SCC(=O)NC(=O)NCc3ccccc3)o2)cc1	-22%	20%	-23%	1%	45µM*	3%
O=C(Nc1ccc(-c2nc3ncccc3o2)cc1)c1ccco1	-4%	-13%	35µM*	11µM*	-36%[12.7 µM]	?
Cc1onc(-c2ccccc2)c1C(=O)NC(=S)NNC(=O)c1ccc(O)cc1O	22µM*	-15%	79µM*	?	?	5%
O=C(Oc1ccc2ccc(O)cc2c1)c1ccccc1Cl	?	34%	-12%	-5%	/	6%
O=C(O)CC1CCC(=C(Cl)Cl)C1 (stereo not drawn)	?	12%	-21%	-28%	45µM*	?
O=C(NCC1CC1)Nc1ccc(Cl)cc1	1%	26%	-3%	-8%	14%	0%
COc1cccc(C(=O)/C=C/Nc2ccc(S(=O)(=O)Nc3onc(C)c3C)cc2)c1	?	19%	-16%	0%	?	-13%
CN(C)S(=O)(=O)c1cc(NC(=O)CN2CCOCC2)ccc1Cl	-5%	-1%	14µM*	24µM*	23%	-18%
C=CCc1cc(CN2CC(C)OC(C)C2)c(O)c(OC)c1 (stereo not drawn)	/	22%[57 µM]	-8%	-5%	/	-1%
CCOc1cccc(/C=N/NC(=O)c2cc(C3CC3)[nH]n2)c1O	-1%[57.1 µM]	40%	-28%	-16%	78%	8%
O=C(CN1CCOCC1)Nc1ccc(Oc2ccc(NC(=O)CN3CCOCC3)cc2)cc1	-3%	24%	-4%	-3%	11µM*	-12%
COC(=O)c1ccc(N2CCc3ccccc32)c([N+](=O)[O-])c1	7.9µM*	?	14µM*	-10%	16µM*	-14%
O=C(NCCN1CCN(c2cccc(Cl)c2)CC1)c1ccc(CSc2nc3ccncc3[nH]2)cc1	?	-17%	45µM*	-5%	50µM*	-3%
CC1(c2nnnn2Cc2ccccc2)CCC(=O)N1CCc1ccccc1F (stereo not drawn)	/	/	/	-19%	/	/
CC(C)Sc1nc2ccccc2c(=O)[nH]1	3%	39%	21%	3%	6%	-5%
Oc1ccccc1C1NN=C(c2ccccc2)S1 (stereo not drawn)	18µM*	77%	-20%	?	/	-1%
Cc1ccc(C2=NC3(CCCCC3)NC2=S)cc1	-5%	35%	6%	-6%	11%[59 µM]	8%
